# Test results from the supplement of paper PMC6555819.
# Experiments:
# Test in all cases: PBM binding z-score (relative to random genomic background probes); higher = stronger binding; sequences stand for … in GC…GCGATTGACAGCGTAGAATGAAGG
# [1] = test system: RARg homodimer (NR concentration 270 nM)
# In short: (§1)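 Regression normalization was applied to scanned fluorescence from custom Agilent 4×180K protein-binding microarrays. Before scanning, arrays were incubated 1 h with ligand-free nuclear receptor dimers, and binding was detected with antibodies against each partner (one per run). Binding z-scores use the random background probes as reference.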
# [2] = test system: RXRa DBDmut IVT, anti-RXR (DBD mutation: RXRa K156A/R161A, NR concentration 90 nM)
# In short: as §1
# [3] = test system: THRa:RXRa (NR concentration 90 nM, RXRa partner concentration 90 nM)
# In short: as §1
# [4] = test system: THRa homodimer (NR concentration 90 nM)
# In short: as §1
# [5] = test system: VDR homodimer (NR concentration 270 nM)
# In short: as §1
# [6] = test system: RXRa homodimer (NR concentration 180 nM)
# In short: as §1
# [7] = test system: RARg:RXRa (NR concentration 270 nM, RXRa partner concentration 90 nM)
# In short: as §1
Sequence,PBM binding z-score [1],PBM binding z-score [2],PBM binding z-score [3],PBM binding z-score [4],PBM binding z-score [5],PBM binding z-score [6],PBM binding z-score [7]
ATCGAAAGGTCAAAGGTGAGTATACCCACCCGAA,8.44,3.46,4.31,0.712,2.97,,
CGTCCAAGGTCATAGGGGGTCAGTGAAGACAGAT,7.83,4.45,5.24,4.24,4.75,7.31,
TAGCCGAGGTCATTCAGGGGCCAGTATAGAAAGC,6,4.38,4.56,2.38,5.34,6.55,
ATATGTAGGTTAAAGGTCATTCAGGTTGGTTCGC,5.37,2.47,4.31,1.97,5.11,,6.81
GGAACGAGGTCAAAGTTGATAGCATCTGTCGACG,6.56,4.67,4.12,2.61,4.79,,6.64
CGTCAAAGGTCAAGGTCAGTGAAAGAGACTCGAA,9.35,3.45,4.33,2.28,3.23,,
AATACGGGGTCACTAGGCCAGAGTAGGTACGAAT,6.82,4.12,4.25,2.25,4.82,,7.06
TATACGGGGTCAAAGGCCAGAGTACGAATGTCGA,6.78,4.48,4.43,1.72,5.21,,
TCTAGTTGGTCAAAGGTCACGCACTCGAAATGCG,7.23,1.92,4.31,2.52,3.12,8.9,
GCTTAAGGGTCAAAGGTTATAGCATGAATAGAAT,7.11,3.54,4.14,-0.296,2.8,9.83,
CAAACAAGGTCACAGAGGTCAAAGTCCGTGCGTA,9.05,4.67,5.03,4.36,9.97,,
CAAAATAGGTCACAGAGGTCAAAGTCCGTGCGTA,8.18,3.08,4.74,2.2,6.13,8.46,
CTATGTAGGTTAAGGGAGTCATTCAGTTTGAAAG,0.44,0.0971,0.572,-0.282,0.283,0.802,
CGTCAAAGGTCAACTAAGGTAACGTAAAGCACGC,9.23,3.52,5.48,2.46,2.23,,
CCTCGGAGGTCAACAGGAGGTCAGAGCTGCCAGA,7.73,3.36,4.73,1.81,3.37,7.54,
CAAAATAGGTCACGAAAGGTCAAAGTCGAATGAC,8.76,2.5,5.07,1.51,3.8,8.89,
TGTCAAAGTTCAAAGGTTACGTAAGTATCCACAC,6.76,4.3,4.44,0.193,4.2,,
ATCGAAAGGTCAAGGTGAGTATAGAGAAAGGGAA,8.56,2.66,4.3,1.8,1.84,,

Sequence,PBM binding z-score [1],PBM binding z-score [2],PBM binding z-score [3],PBM binding z-score [4],PBM binding z-score [5],PBM binding z-score [6],PBM binding z-score [7]
CTCGAAAGGTCATGCTCAGGTGAGTATACCAAAC,8.47,3.44,4.72,1.61,2.44,,
CCGACGGGGGCAAAGGTTACCATACTCAGTACGA,4.09,3.13,3.88,1.02,2.92,,6.4
CGTCAAAGGTCAAAGGTCAGTGAAGAGATGACGG,9.73,4.01,4.94,1.08,3.49,,
GATACGGGGTCAAGGCCAGAGTACGCGTATTGAT,6.89,4.16,4.23,2.04,4.85,,7.3
GCTGCGAGGTCAACTGATGGTCAGCTAAAGCTCG,7.44,4.3,4.33,2.9,3.42,7.17,
CAAACAAGGTCACGAAAGGTCAAAGTCGAATGAC,9.5,4.12,5.17,3.65,5.74,,
TAGCCTAGGTCATTCAGGGGCAAGTATAGAAAGC,4.44,2.38,,0.948,2.65,3.47,
TCTAGTGGGTCAAAGGTCACACACTCGAAATGCG,7.49,2.07,4.61,1.7,2.84,,
TATACAGGGTCAAAGGCCAAAGTACGAATGTCGA,5.3,3,3.76,0.785,3.3,,6.22
CGTCAAAGGTCAGCAGGTCAGTGAAAGCGACGTG,8.73,2.54,3.92,0.878,1.62,,
GCTGCTAGTTCAACTGATGGTCAGCTAAAGCTCG,1.07,1.97,0.297,-0.498,0.327,,1.93
ATATGTAGGTCAAGGGTCATTCAGGTTGGTTCGC,6.02,2.84,4.58,2.22,4.28,,7.22
CGTCAAAGTTCAACTAAGGTCACGTAAAGCACGC,8.89,4.75,,5.58,6.52,7.65,
CGTCCAAGGTCACAGAGGTCAGTGAATGCCGAGT,8.03,3.92,,3.95,6.67,7.67,
TGTCAAAGTTCAAAGGTGACGTAAGTATCCACAC,6.27,4.5,3.76,-0.183,4.97,,6.99
CGTCAAAGGTCAAGGTAACGTAACAGAAAGCAGC,8.73,3.48,4.25,1.83,1.62,,
CGTCAAAGGTCAGAGAGGTCAGTGAATGCCGAGT,9.03,3.48,4.37,1.6,5.19,,
